Hits are enriched below; roughly 11% of the tested compounds scored in any of these assays.
L3MBTL1 block = blocks human L3MBTL1; Q9Y468; AlphaScreen L3MBTL1–H3K9me1 peptide binding; Potency, µM (doses to about 57.1 µM), without a hit: top-dose activity, negative = inhibition, most hits filed as inhibitors; 230,000 compounds, 0.66% hits; further: on the % scale 0 is the no-effect control and ±100 the full control effect; nearly all actives have a fitted effect of over 60% in size
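AlphaScreen assay: L3MBTL1 (50 nM final) was preincubated 30 min at room temperature with biotinylated H3(1-15)K9me1 peptide (75 nM final), then 30 min with library compounds; streptavidin donor and nickel chelate acceptor beads (10 ug/mL final) added, 30 min dark.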
G9a block = blocks human histone lysine methyltransferase G9a | AID 504332 | Potency, µM (titrated, usually from 102 µM), without a hit: top-dose activity, negative = inhibition, most hits filed as inhibitors | 350,000 compounds, 8.8% hits | G9a H3K9 monomethylation, AlphaScreen, 2 h | Q96KQ7; further: on the % scale 0 is the no-effect control and ±100 the full control effect; nearly all actives have a fitted effect of over 75% in size
Target sequence (Q96KQ7 913-1193 limits assumed): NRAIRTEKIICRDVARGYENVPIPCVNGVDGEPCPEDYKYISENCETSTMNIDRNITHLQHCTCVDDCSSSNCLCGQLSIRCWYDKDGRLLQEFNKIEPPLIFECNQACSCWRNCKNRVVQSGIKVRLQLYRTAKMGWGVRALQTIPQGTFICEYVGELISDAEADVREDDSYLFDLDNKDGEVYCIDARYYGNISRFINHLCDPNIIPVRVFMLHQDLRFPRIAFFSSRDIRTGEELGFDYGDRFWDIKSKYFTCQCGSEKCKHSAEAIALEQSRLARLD
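AlphaScreen detection with an anti-monomethyl H3K9 antibody quantified product after a 2 h room-temperature reaction containing 500 nM biotinylated H3K9 peptide, 20 µM SAM and 20 nM enzyme, which had been preincubated 15 min with compound.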
HP1b chromo inh = blocks HP1-beta chromodomain binding to methylated histone tails; Potency, µM (series often up to 114 µM), inactives show at the top dose activity change, negative = inhibition, most hits filed as inhibitors; 390,000 compounds, 0.56% hits; AID 540317; AlphaScreen HP1-beta / biotin-H3K9me3 peptide binding; P83916; further: nearly all actives have a fitted effect of over 70% in size
Target sequence (P83916 whole entry, looked up): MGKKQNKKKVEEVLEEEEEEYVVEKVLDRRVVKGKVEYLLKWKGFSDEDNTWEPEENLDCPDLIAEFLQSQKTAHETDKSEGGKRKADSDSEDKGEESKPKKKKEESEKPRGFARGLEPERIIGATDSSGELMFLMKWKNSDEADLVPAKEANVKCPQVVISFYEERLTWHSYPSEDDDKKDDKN
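AlphaScreen: HP1-beta (50 nM) preformed 30 min with biotin-H3(1-18)K9me3 peptide (50 nM) in PBS pH 7.4, 0.01% Tween-20. Compound added for 30 min at RT, then streptavidin donor/nickel chelate acceptor beads (10 ug/mL) for 30 min.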
BAZ2B block = BAZ2B (human) inhibition | AlphaScreen BAZ2B-H3K14Ac peptide displacement | Potency, µM (titrated, usually from 114 µM), for inactives: top-dose activity change, negative = inhibition, hits mostly inhibitors | 360,000 compounds, 4.4% hits | AID 504333; further: on the % scale 0 is the no-effect control and ±100 the full control effect; nearly all actives have a fitted effect of over 60% in size
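Inhibition is scored as reduced AlphaScreen emission. The BAZ2B/b-H3(5-23)K14Ac complex (50 nM each) in PBS pH 7.4, 0.01% Tween-20 meets compound (up to 110 uM) for 30 min at RT before bead addition.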
JMJD2A Tudor inh = JMJD2A Tudor domain (human) inhibition; 390,000 compounds, 4.4% hits; Potency, µM (doses to about 114 µM), inactives show at the highest dose activity change, negative = inhibition, usual class: inhibitors; AlphaScreen JMJD2A-Tudor / H3K4me3 peptide binding; further: on the % scale 0 is the no-effect control and ±100 the full control effect; nearly all actives have a fitted effect of over 50% in size
Numbers without * were called inactive; ? = inconclusive; / = not tested or not shown; ! = not confirmed by another sample; [ ] = remark or other dose. The call rests on the fitted dose curve; in most records, active means well fitted inhibition curve with a large enough effect; inconclusive means small, poorly fitted or top-dose-only effect; inactive means no such curve, though single readings can be large or run the other way. Potency means the concentration at half of the fitted maximal effect.

SMILES | L3MBTL1 block | G9a block | HP1b chromo inh | BAZ2B block | JMJD2A Tudor inh
CN(C)c1ccc(N2CC(C)(C)C2=O)cc1 | 11% | 10µM* | -18% | -22% | -27%
CCOC(=O)C(C)Sc1nnc2ccc3ccccc3n12 (configuration not stated) | / | -9%[59 µM] | 15% | -7% | -11%
C/C=C\C(=O)Nc1cccc(C2=NOC3(C2)C[C@@H](C(N)=O)N(C(=O)c2ccc(OC)cc2)C3)c1 (some centres not stated) | / | 8%[59 µM] | 31% | 0% | -13%
COc1ccc(S(=O)(=O)N2CC(=O)Nc3ccccc32)cc1C | / | 25% | 30% | -4% | -14%
COc1ccc(-c2nc(NC(=O)C3CC(=O)N(Cc4ccco4)C3)sc2C)cc1 (configuration not stated) | -4% | -9%[2.33 µM] | -17% | ? | ?
Cc1cccc(-n2c(O)c(C=Nc3cc(O)ccc3C)c3ccccc3c2=O)n1 | -7% | 7% | -30% | -24% | ?
COc1ccc(N2CCN(CCCNC(=O)C3CCCN(S(=O)(=O)c4c(C)n[nH]c4C)C3)CC2)cc1 (configuration not stated) | / | ? | -1% | -14% | -32%
O=C(Nc1c2c(nn1-c1ccc(F)cc1)CS(=O)C2)c1ccc2c(c1)OCO2 (configuration not stated) | / | / | 2% | -3% | 89µM*
COC(=O)CSc1nc2c(c(-c3ccc(C)o3)c1C#N)CCCC2 | / | ? | 17% | -7% | 47%
O=S(=O)(NCC(c1ccco1)N1CCN(c2ccccc2F)CC1)c1ccccc1 (configuration not stated) | -6% | 1%[59 µM] | -5% | -31% | -34%
CC(=O)Nc1ccc2nc(NC(=O)C(Cl)(Cl)Cl)sc2c1 | 6% | 50µM* | 50% | -10% | -1%
CCCCCCCCCc1nc2sc3c(c2c(=O)n1NC(=O)c1ccc([N+](=O)[O-])cc1)CC(C)(C)OC3 | -16% | ? | -5% | -32% | ?
O=C(NCc1ccco1)c1cccs1 | -12% | 40µM* | 26% | -9% | -9%
O=C(Cn1cc(C(=O)c2ccccc2)c(=O)c2cc3c(cc21)OCCO3)Nc1ccc(F)c(F)c1 | / | -1%[59 µM] | 28% | -4% | -22%
CCN(CC)c1ccc(/C=N/NC(=O)Cc2nnc(NC(=O)Nc3ccccc3)s2)cc1 | -14% | ? | -8%[57 µM] | -10% | -32%
Cc1cc2c(s1)c1cnn(Cc3c(Cl)cccc3Cl)c(=O)c1n2C | / | / | / | / | -26%
Cc1cc(O)c(C=Nc2ccc(Cl)cn2)c(=O)o1 | / | -34%[12.7 µM] | 7% | ? | 32µM*
O=c1c(-c2ccccc2)nc2cnc(N3CCOCC3)nc2n1Cc1ccc(F)cc1 | / | 13%[0.501 µM] | / | / | /
CCN(CC)S(=O)(=O)c1cccc(NC(=O)CNC2CCCCCC2)c1 | -5% | 35µM* | 2% | 79µM* | 50µM*
Cc1cccc(NC(=O)CN2C(=O)CCSc3ccc(S(=O)(=O)N4CCOCC4)cc32)c1C | / | -5%[59 µM] | -17% | -34% | 50µM*
Cc1cc(C)cc(NC(=O)CSc2nc3c([nH]c4ccccc43)c(=O)n2-c2ccc(F)cc2)c1 | / | -19%[59 µM] | 34%[57 µM] | 19% | -6%
CCOc1ccc(OCC(=O)NCCS(=O)(=O)N2CCN(c3ccccc3F)CC2)cc1 | / | 12%[59 µM] | 11%[57 µM] | 1% | -12%
COc1ccc(N2CCN(CCNC(=O)c3ccc4c(c3)[nH]c(=S)n3c5ccccc5nc43)CC2)cc1 | -11% | 50µM* | 5% | ? | ?
CC(=C1C(=O)c2ccccc2C1=O)N1CCN(c2ccc(F)cc2)CC1 | -9% | 50µM* | 29% | -17% | -13%
O=[N+]([O-])c1cc(/C=N/O)ccc1SCc1ccccc1 | -4% | 48%[59 µM] | 39% | -26% | -16%
SMILES | L3MBTL1 block | G9a block | HP1b chromo inh | BAZ2B block | JMJD2A Tudor inh
S=c1[nH]nc2ccccn12 | / | / | ? | / | 6.3µM*
Cc1ccc(N/N=C2\CS(=O)(=O)N(C)c3ccsc32)cc1 | ? | 45µM* | -5% | ? | -27%
Cc1cc(C(=O)NCC(=O)O)c(C)o1 | / | -11% | 9% | 50µM* | -17%
CC(=O)Nc1ccc(S(=O)(=O)NNC2=NS(=O)(=O)c3ccccc32)cc1 | / | -45% | 50% | 71µM* | -34%
O=C(CSCc1ccccc1)Nc1cc([N+](=O)[O-])ccc1F | -16% | 32µM* | 33% | ? | -28%
Cc1nnc(SCc2cc(=O)[nH]c(=S)[nH]2)s1 | 4% | 28µM* | 77% | ? | ?
COCC(C)n1c(-c2ccc3c(c2)NC(=O)CO3)csc1=Nc1ccc(OC(F)F)cc1 (configuration not stated) | / | -4%[12.7 µM] | ? | 13µM* | ?
CC1CCN(CC[C@H]2CCCN2S(=O)(=O)c2cccc(O)c2)CC1 | 10% | 25µM*! | 53% | 4% | -14%
Cc1ccc(OCC(=O)NNC(=S)NC(=O)C2CCCCC2)c(C)c1 | / | 18µM* | 13% | -14% | -35%
CC(C)(C)c1ccc(-c2nc(C=O)c3ccccn23)cc1 | 16% | -7%[2.33 µM] | 89% | 24% | 20%
COc1ccc(NC(C)=O)cc1NC(=O)C1(c2cccs2)CCOCC1 | / | 4%[59 µM] | 19%[57 µM] | 0% | -14%
CCCCNc1cc(=O)oc2ccccc12 | 4% | 14%[12.7 µM] | 42% | -4% | -9%[57.1 µM]
O=C(NCCCN1CCOCC1)c1sc2cc([N+](=O)[O-])ccc2c1Cl | 0% | 0.89µM* | ? | -32% | 79µM*
COc1cccc(OCC(O)CN2CCN(C)CC2)c1 (configuration not stated) | / | 25µM* | ? | 50µM* | 1µM*
C=CCOc1ccccc1CN1CCC(Oc2ccc(C(=O)N3CCCCC3)cc2)CC1 | / | 94% | 26% | 1% | -15%
Cc1ccc(C(=O)NCc2ccco2)cc1[N+](=O)[O-] | -7% | -4%[59 µM] | 19% | -6% | -23%
COc1ccc(CN2CCN(S(=O)(=O)c3ccc(F)cc3)CC2)cc1OC | -9% | 10µM* | ? | 32µM* | 3.2µM*
COc1c(C)cccc1C(=O)Nc1cccc2ccc(C)nc12 | / | 89%[59 µM] | 110% | 76% | 64%
CCN(CC)c1ccc(Nc2nc(Cl)ncc2Br)cc1 | / | 10µM* | ? | 35µM* | 28µM*
CCCCn1c(-c2ccc(OC(F)F)cc2)nc2c1c(=O)[nH]c(=O)n2CC(C)C | / | 50µM* | 38% | 24% | -5%
Cc1ccc(NC(=O)C2(C)Cc3ccccc3C(=O)O2)c(C)c1 (configuration not stated) | / | 7%[59 µM] | 31% | -2% | 4%
O=C(CNS(=O)(=O)c1cccc2nsnc12)NC1CCCCC1 | / | 2%[2.33 µM] | 21% | 15% | -10%
Cc1nn(S(=O)(=O)c2ccc(F)cc2)c(C)c1S(=O)(=O)N1CCOCC1 | / | 35µM* | 5% | ? | -12%
O=S(=O)(Nc1nc2c(s1)CCCC2)c1ccc2ccccc2c1 | / | 50µM* | 9% | ? | ?

Bioassay records as filed in PubChem BioAssay.
